We go through 16 molecules from PubChem BioAssay AID652015 (National Center for Advancing Translational Sciences (NCATS), 2013).

Results filed as inconclusive are left out. Where a call stands in place of a potency, no number is given. The source made the active and inactive calls. Calls follow the shape of the dose curve; as a rule, active = well fitted inhibition curve with a large enough effect; inconclusive = small, poorly fitted or top-dose-only effect; inactive = no such curve, though single readings can be large or run the other way.
Potency is read from the fitted curve at half-maximal effect.

In the assay the target is Coelenterazine h 2-monooxygenase (Renilla reniformis) (UniProt P27652). As to the kind of experiment: qHTS Assay for Inhibitors of Sea Pansy Luciferase from the GSK Published Protein Kinase Inhibitor Set. To be noted: purified Renilla luciferase, luminescence; series mostly up to 57.5 µM. The gist of the method: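 Purified R. reniformis luciferase (1 nM final) with 5 uM coelenterazine h in 50 mM Tris acetate pH 7.5, 100 uM NaCl, 0.01% Tween-20, 0.05% BSA. A titration, about 60 uM to 300 pM; luminescence read after about 2 min.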
Sequence of Coelenterazine h 2-monooxygenase (Renilla reniformis) (P27652 whole entry, looked up): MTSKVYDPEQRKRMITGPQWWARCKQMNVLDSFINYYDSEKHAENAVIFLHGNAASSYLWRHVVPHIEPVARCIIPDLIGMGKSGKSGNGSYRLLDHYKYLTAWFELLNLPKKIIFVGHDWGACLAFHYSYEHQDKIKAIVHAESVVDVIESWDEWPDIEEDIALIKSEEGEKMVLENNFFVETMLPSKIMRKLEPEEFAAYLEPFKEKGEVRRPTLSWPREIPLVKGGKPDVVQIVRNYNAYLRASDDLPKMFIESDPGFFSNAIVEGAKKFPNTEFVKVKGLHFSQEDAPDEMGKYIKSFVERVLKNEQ
With `Cc1nnc(-c2ccc(C)c(-c3ccc(C(=O)NCc4ccc(Cl)cc4)cc3)c2)o1`, the Potency result is “inactive”.

For `CN(c1ccc(NC(=O)Nc2c(Cl)cccc2Cl)cc1)c1ccnc(Nc2cccc(CS(C)(=O)=O)c2)n1`, the Potency entry is “inactive”.

Regarding `NC(=O)c1cc(-c2ccc(F)cc2)cc(-c2ccncc2)c1N`, the Potency entry was “inactive”.

Take `COc1ccccc1C1=C(Nc2ccccc2)C(=O)NC1=O`: the Potency result was “inactive”.

On to `CN(C)c1ccc2[nH]c(O)c(C=Nc3ccc(S(N)(=O)=O)cc3)c2c1`, for which the Potency was 5.8 µM (active).

Regarding `Cc1nnc(-c2ccc(C)c(-c3ccc(C(=O)Nc4cccc(C#N)c4)cc3)c2)o1`, the Potency entry is “inactive”.

As for `CS(=O)(=O)Nc1cccc(-c2ccc3c(NC(=O)C4CC4)n[nH]c3c2)c1`, the Potency result was “inactive”.

On to `CN(c1ccc(NC(=O)NCCN2CCOCC2)cc1)c1ccnc(Nc2ccc(CS(C)(=O)=O)cc2)n1`, for which the Potency entry is “inactive”.

For the molecule `Nc1nc(-c2ccc(F)cc2)c(-c2ccc3ncccc3n2)s1`, the Potency entry is “inactive”.

In the case of `Fc1ccc(-c2c(-c3ccncc3)nc3n2CCS3)cc1`, the Potency result was “inactive”.

For the molecule `Cc1cccc(-c2[nH]ncc2-c2ccc3ncccc3n2)n1`, the Potency result is “inactive”.

For `FC(F)(F)c1cccc(-c2nn3ncccc3c2-c2ccnc(Nc3ccc4c(c3)OCCO4)n2)c1`, the Potency result was “inactive”.

As to `COc1cc(Nc2nccc(-c3cnn4ncccc34)n2)cc(OC)c1`, the Potency result was “inactive”.

For `FC(F)(F)c1ccc(-c2nn3ncccc3c2-c2ccnc(Nc3ccc4c(c3)OCCO4)n2)cc1`, the Potency entry is “inactive”.

Regarding `CCn1c(-c2nonc2N)nc2cncc(C(=O)N3CCC(N)C3)c21` (stereo unspecified), the Potency result is “inactive”.

As to `O=C(OC1CNC(C#Cc2cc3ncnc(Nc4ccc5c(ccn5Cc5cc(F)ccc5F)c4)c3s2)C1)N1CCOCC1` (stereo unspecified), the Potency entry was “inactive”.
